DRD3 antagonist: antagonists of human D3 dopamine receptor; P35462; D3R cells, DiscoveRx beta-arrestin luminescence, antagonist mode; hits give low values; max response, negative = inhibition, %; 360,000 compounds, 2.5% hits; AID 652054; in the data active means max response below about -50%; inconclusive means no clear call, values can overlap the other calls
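Cells plated overnight at 1500 cells/well, then exposed to library compounds with dopamine controls for 90 minutes at 37 degrees C. DiscoveRx reagent added for 30–60 minutes at room temperature; luminescence read, quantitative HTS format.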
Giardia kill: kills Giardia lamblia; Giardia lamblia trophozoite viability; activity change, % at 7.66 µM, hits read low; 340,000 compounds, 0.15% hits; in the data active means activity change below about -80%; inconclusive means between about -30% and that limit;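 further: parasites exposed to compound for two days anaerobically before the ATP read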
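Each well holds 100 Giardia trophozoites and compound. After two days (48 hrs) at 37 deg C in anaerobic conditions, ATP is quantified by luminescence.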
DRD3 agonist: D3 dopamine receptor (human) agonism | P35462 | D3R DiscoveRx beta-arrestin cells, luminescence, 90 min | max activation, % | 410,000 compounds, 0.58% hits; in the data active means max activation above about 30%
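Agonist mode: compounds and dopamine controls were applied to plated cells for 90 min at 37 degrees C after an overnight attachment at 1500 cells/well. Luminescent read-out followed 30 - 60 minutes at room temperature with DiscoveRx detection reagent.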
B2AR arrestin: recruits beta-arrestin to the human beta2-adrenergic receptor. P07550. beta-arrestin recruitment to beta2AR, cell-based reporter. Potency, µM (series often up to 46.1 µM), usual class: activators. 330,000 compounds, 0.02% hits. AID 492947; active means well fitted activation curve with a large enough effect; inconclusive means small, poorly fitted or top-dose-only effect; further: nearly all actives have a fitted effect of over 65% in size
Target sequence (P07550 whole entry, looked up): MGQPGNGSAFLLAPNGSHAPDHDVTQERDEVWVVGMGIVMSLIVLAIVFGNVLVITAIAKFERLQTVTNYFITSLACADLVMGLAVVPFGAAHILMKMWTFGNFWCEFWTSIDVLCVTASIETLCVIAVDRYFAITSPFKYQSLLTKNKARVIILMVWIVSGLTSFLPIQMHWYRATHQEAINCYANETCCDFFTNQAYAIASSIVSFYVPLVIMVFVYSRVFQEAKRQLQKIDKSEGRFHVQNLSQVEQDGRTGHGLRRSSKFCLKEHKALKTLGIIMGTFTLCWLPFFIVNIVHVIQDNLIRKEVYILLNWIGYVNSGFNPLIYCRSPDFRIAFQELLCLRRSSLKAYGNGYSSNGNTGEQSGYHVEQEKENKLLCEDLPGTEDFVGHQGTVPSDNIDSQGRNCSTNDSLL
Each line names hits and unclear results; the compound was inactive in the other large screens; ! = a repeat was not active. Only some compounds are listed: those with a hit (about 2.8% of all), similar ones and a draw of the others.

Nc1nc(NCCc2ccccc2)c2[nH]cnc2n1	none (no result: DRD3 antagonist, DRD3 agonist, B2AR arrestin)
COc1ccc(CCNC(=O)CCC(=O)Nc2ccc3nc(N4CCN(C)CC4)cc(C)c3c2)cc1OC	none
O=[N+]([O-])c1ccc(O)c(/C=N/Nc2nn[nH]n2)c1	DRD3 antagonist inconclusive
CC1(C)C2CC[C@]1(C)C(=O)N(CCCCN1CCN(c3ccccn3)CC1)C2=O	DRD3 agonist 80
CCC[C@@H]1C[C@@H](C(=O)N[C@@H]([C@H]2O[C@H](SC)[C@H](OP(=O)(O)O)[C@@H](O)[C@H]2O)[C@H](C)Cl)N(C)C1	none (no result: DRD3 antagonist, Giardia kill, B2AR arrestin)
CCOC(=O)c1nnn(-c2nonc2N)c1COc1ccccc1	DRD3 antagonist -58
COc1ccccc1NS(=O)(=O)c1cccc(C(=O)NCC(C)(C)N2CCOCC2)c1	none
O=C1CCN(CCc2ccccc2)CCN1C(CSc1ccc(Br)cc1)Cc1ccccc1 (stereo not drawn)	none (no result: DRD3 antagonist, DRD3 agonist, B2AR arrestin)
CN1CCN(C(=O)c2cc3c(c(-c4cccc(Br)c4)n2)[C@H](CCO)N(S(=O)C(C)(C)C)C3)CC1 (stereo partly drawn)	DRD3 antagonist -50 (no result: Giardia kill, B2AR arrestin)
CC1(C)C(=O)N(CCN2CCC(C(=O)c3ccc(F)cc3)CC2)c2ccccc21	DRD3 antagonist -84.3
Cc1ccc(F)c(S(=O)(=O)NC(=O)C2(C)CCN2C(=O)c2cccc3ccccc23)c1 (stereo not drawn)	DRD3 agonist 71.6 (no result: Giardia kill, B2AR arrestin)
Cc1cc(C(C)(C)C)c(O)c(C)c1CC1=NCCN1	DRD3 antagonist -98
C#CCOCCOCCOCCNc1nc(N2CCN(C(=O)Cn3cc(CCO)nn3)CC2)nc(N2CCN(C(=O)[C@H](Cc3ccc(O)cc3)n3cc(CCO)nn3)CC2)n1	DRD3 antagonist inconclusive, DRD3 agonist 47 (no result: B2AR arrestin)
CNCc1ccccc1Sc1cc(O)ccc1O	DRD3 antagonist -55, B2AR arrestin inconclusive
CC(C)CN1C(=O)C(=O)N(CC(=O)NCc2ccc3c(c2)OCO3)C1=O	DRD3 antagonist -52.5
COc1cccc(CN2CCN(C(c3ccccc3)c3ccccc3)CC2)c1O	none
O=C(O)Cn1c(O)c(C2=c3ccccc3=NC2=O)sc1=O	DRD3 antagonist inconclusive
CCCCC(=O)O[C@]1(C(=O)CO)[C@H](C)C[C@H]2[C@@H]3CCC4=CC(=O)C=C[C@]4(C)[C@@]3(F)[C@@H](O)C[C@@]21C	none (no result: DRD3 antagonist, Giardia kill, B2AR arrestin)
CCCCCCCCCCCCCCCC(=O)OC[C@H](O)[C@H]1OC(=O)C(O)=C1O	none (no result: DRD3 antagonist, Giardia kill, B2AR arrestin)
Cc1ccc(-c2nnc(Sc3nc4ccccc4o3)c3ccccc23)cc1	DRD3 antagonist inconclusive
COc1ccc(CONS(=O)(=O)c2ccc(NC(C)=O)cc2)cc1Cl	DRD3 antagonist -106
Cc1ccc2oc(=O)n(CCNC(=O)Nc3ccc(Cl)cc3)c2c1	none (no result: DRD3 antagonist, Giardia kill, B2AR arrestin)
CCOC(=O)C1(CCOc2ccccc2)CCN(Cc2cccc(-n3cccn3)c2)CC1	DRD3 antagonist -60
CCCCCCCCSC1=CC(=O)C(OC)=C(OC)C1=O	DRD3 antagonist -106 (no result: Giardia kill, B2AR arrestin)
COc1ccc(CCN2C(=O)/C(=C\c3ccco3)SC2=S)cc1OC	DRD3 agonist 59
COc1ccc(C(CCN2CCN(c3ccccc3)CC2)c2c(OC)cc(OC)c3c(-c4ccccc4)cc(=O)oc23)cc1 (stereo not drawn)	DRD3 antagonist -53.2
CCc1ccc(NC(=O)NCCCN2CCCC2=O)cc1	none
Cc1ccccc1CNC(=O)c1ccccc1N	DRD3 agonist 30
Cc1cc(C)cc(Oc2coc3cc(OCC(=O)NC4CCCCC4)ccc3c2=O)c1	none (no result: DRD3 antagonist, Giardia kill, B2AR arrestin)
CC(C)CC1(C)NC(=O)N(CC(=O)Nc2ccc3c(c2)CCC3)C1=O (stereo not drawn)	DRD3 antagonist -55
CCc1nc2c(OCC=C(C)C)cccn2c1N(C)C(=O)c1ccccc1F	none (no result: Giardia kill, B2AR arrestin)
CCCNC(=O)c1ccc2c(=O)c(O)c(C)[nH]c2c1	DRD3 agonist 33
Cc1ccc(NC2=NCC(=O)N2Cc2ccccc2)c(C)c1	DRD3 agonist 39
COc1cccc(CNC(=O)COc2cc(=O)n(C)c3ccccc23)c1	none (no result: DRD3 antagonist, Giardia kill, B2AR arrestin)
CN(CCOc1ccc(Cl)cc1)C(=O)c1cc(-c2ccco2)nc2ccccc12	DRD3 agonist 42.0
COc1ccc(OC)c(NC(=O)Cc2coc3ccc(C(C)C)cc23)c1	none (no result: DRD3 antagonist, Giardia kill, B2AR arrestin)
CCCCN(CCCC)C(=S)[S-].CCCCN(CCCC)C(=S)[S-].[Zn+2]	none (no result: DRD3 antagonist, Giardia kill, B2AR arrestin)
Cc1ccc(Sc2ccc(/C=N/O)cc2[N+](=O)[O-])cc1	DRD3 antagonist -69 (no result: B2AR arrestin)
COc1cccc(NC(=O)CSc2nc3ccccc3cc2Cc2ccccc2)c1	DRD3 antagonist -52
Nc1[nH]c(C(=O)c2ccccc2)c(-c2ccc(Cl)cc2)c1C(=O)NCc1ccccc1	DRD3 agonist 57 (no result: Giardia kill, B2AR arrestin)
Brc1ccccc1OCCCN1CCOCC1	DRD3 antagonist -50.6
Oc1ccccc1C1C=C(c2ccc3c(c2)OCO3)NC(c2cccc(Cl)c2)N1 (stereo not drawn)	none (no result: DRD3 antagonist, DRD3 agonist, B2AR arrestin)

Screening results: PubChem BioAssay, National Center for Advancing Translational Sciences (NCATS)
